rCAG RNA binder: molecules binding r(CAG) RNA repeats. r(CAG) RNA repeat, TO-PRO-1 dye displacement fluorescence. inhibition, % at 3 µM. 370,000 compounds, 1.3% hits. AID 651821;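 active = inhibition above the plate cutoff, the mean of all test compounds on that plate plus 3 SD, cut at about 35% in these data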;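 also: higher means more dye released from RNA so lower well fluorescence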
A3G deaminase: inhibitors of human APOBEC3G DNA deaminase. Q9HC16. recombinant A3G, ssDNA deamination FAM/TAMRA fluorescence. inhibition, % at 20 µM. 330,000 compounds, 0.28% hits. AID 493012;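 active = inhibition of at least 40% at 20 µM, with no more than 30% in the related APOBEC3A deaminase screen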
ALR H2O2 inh: blocks human ALR sulfhydryl oxidase activity; inhibition, % (concentration not given with the values); purified ALR, DTT oxidation, H2O2 HRP-luminol luminescence; 290,000 compounds, 3.8% hits;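 active = mean replicate inhibition above about 79%, with every replicate also reaching it, limit read from the data; inconclusive = only one of the two criteria met; inactive = mean below limit and not every replicate reaching it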
Target sequence (P55789 whole entry, looked up): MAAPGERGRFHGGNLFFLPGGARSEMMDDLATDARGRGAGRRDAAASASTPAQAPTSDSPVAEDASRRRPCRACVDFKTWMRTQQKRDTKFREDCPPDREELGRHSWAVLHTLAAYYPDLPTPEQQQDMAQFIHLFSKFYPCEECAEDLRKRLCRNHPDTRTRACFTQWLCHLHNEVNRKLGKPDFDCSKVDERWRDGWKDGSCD
APOBEC3A inh: inhibitors of human APOBEC3A DNA deaminase | P31941 | recombinant A3A, FAM/TAMRA ssDNA deamination fluorescence | inhibition, % at 20 µM | 330,000 compounds, 0.41% hits;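 active = at least 40% inhibition at 20 µM here, with at most 30% in a related deaminase screen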
aDG glyco act: increases alpha dystroglycan glycosylation | Pro5-aDG cells, alpha-DG glycosylation AlphaScreen (IIH6); 0% Pro5, 100% B10-LARGE cell signal | activation, % at 10 µM | 360,000 compounds, 0.22% hits;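 active = activation of at least 8% versus controls, or a plate z-score of at least 8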;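 also: Pro5 are CHO cells carrying HIG-tagged alpha-DG that lacks glycosylation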
PHOSPHO1 inh: PHOSPHO1 (human) inhibition | 290,000 compounds, 1.1% hits | AID 1565 | recombinant PHOSPHO1, absorbance phosphatase assay | inhibition, % at 13.3 µM; in the data active = inhibition above about 60%
Target sequence (Q8TCT1 whole entry, looked up): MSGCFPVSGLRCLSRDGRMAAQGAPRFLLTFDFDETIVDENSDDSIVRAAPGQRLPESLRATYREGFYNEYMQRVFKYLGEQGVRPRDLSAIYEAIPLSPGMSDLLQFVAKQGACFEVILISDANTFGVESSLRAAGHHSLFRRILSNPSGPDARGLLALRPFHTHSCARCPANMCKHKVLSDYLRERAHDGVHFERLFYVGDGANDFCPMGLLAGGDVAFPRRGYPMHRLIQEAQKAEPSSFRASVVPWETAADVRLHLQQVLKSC
Of the large screens only hits and unclear results are named; the others gave an inactive call. Most compounds without a hit are left out; they make up all but 5.4% or so of the library.

CCN(CC)S(=O)(=O)c1cccc2cccnc12	none
COc1cnn(-c2ccccc2)c(=O)c1SCc1ccc(Cl)cc1Cl	ALR H2O2 inh 97.8
Cc1cc(NC(=O)/C=C/c2ccco2)ccc1NC(=O)c1ccccc1	none
CC(Sc1nncn1C)C(=O)Nc1ccc(N2CCCCC2)cc1 (configuration not stated)	ALR H2O2 inh 92.2 (no result: PHOSPHO1 inh)
CC1(C)CC2CC(C)(CN2Cc2c(O)ccc3ccccc23)C1 (configuration not stated)	ALR H2O2 inh 95
COc1cccc(OC)c1C(=O)Nc1ccc(CN2CCCCC2)cc1	none (no result: ALR H2O2 inh)
CCCCN1C(=O)C(CC(=O)NCc2ccco2)CC(C(=O)N2CCCCCC2)=C1C (configuration not stated)	none (no result: A3G deaminase, ALR H2O2 inh, APOBEC3A inh, PHOSPHO1 inh)
O=C(CCN1CCc2ccccc2C1)c1ccc2c(c1)OCCO2	ALR H2O2 inh 98 (no result: rCAG RNA binder)
COCCN(CCOC)S(=O)(=O)c1ccc(C(=O)Nc2sc3c(c2C(N)=O)CCCCC3)cc1	ALR H2O2 inh 90.6
COc1ccc(NC(=O)NC2(C(=O)N3CCN4CCCC4C3)CCCCC2)cc1 (configuration not stated)	none
O=C(CCc1ccccc1)N1CCCC(Nc2ccc(F)cc2)C1 (configuration not stated)	ALR H2O2 inh 98
CC(C)OCC(O)CCc1n[nH]c(=S)n1-c1ccccc1 (configuration not stated)	ALR H2O2 inh 88
CCN(c1ccc(NC(=O)COC(=O)c2cccs2)cc1)C(C)C	ALR H2O2 inh 99
O=C(C1CCCN1S(=O)(=O)c1ccc(Br)s1)N1CCc2ccccc2C1 (configuration not stated)	none (no result: A3G deaminase, ALR H2O2 inh, APOBEC3A inh, aDG glyco act, PHOSPHO1 inh)
Cc1ccc2occ(C3N[C@H](C(=O)O)CS3)c(=O)c2c1 (some centres not stated)	ALR H2O2 inh 99
CN1C/C(=C/c2ccccc2)N2C(=O)C[C@@H](c3ccccc3)N=C12	none (no result: A3G deaminase, ALR H2O2 inh, APOBEC3A inh, aDG glyco act, PHOSPHO1 inh)
CC(=O)Oc1cc(O)c2c(=O)c(OC(C)=O)c(-c3ccc(OC(C)=O)c(OC(C)=O)c3)oc2c1	ALR H2O2 inh 82.3 (no result: rCAG RNA binder, PHOSPHO1 inh)
Cc1[nH]n(C(N)=S)c(=O)c1N=Nc1cccc([N+](=O)[O-])c1C	ALR H2O2 inh 98 (no result: rCAG RNA binder, PHOSPHO1 inh)
Cc1ccc(NC(=O)c2ccc3c(SCC(=O)O)c4c(nc3c2)CCCC4)c(Br)c1	ALR H2O2 inh 90.2
Cc1ccc(NC2CCCN(C(=O)c3cc(C(C)C)[nH]n3)C2)cc1C (configuration not stated)	ALR H2O2 inh 98.5
CC(CNC(=O)[C@@H](Cc1ccccc1)NC(=O)[C@H]1O[C@@H](n2ccc(=O)[nH]c2=O)[C@H](O)[C@@H]1O)c1ccccc1 (some centres not stated)	none (no result: A3G deaminase, ALR H2O2 inh, APOBEC3A inh, aDG glyco act, PHOSPHO1 inh)
COc1ccc2c(C)cc(SCC(=O)Nc3nsc(-c4ccc(C)cc4)n3)nc2c1	none
Fc1ccc(CN2C3=NCCN3c3ccccc32)cc1	ALR H2O2 inh 95.0
CCCCCCCCN1C(=O)[C@@H](CC(=O)N2CCN(C(=O)OCC)CC2)C[C@@]2(C(=O)OC)C1=C[C@H](C(C)(C)C)O[C@@H]2C	none (no result: A3G deaminase, ALR H2O2 inh, APOBEC3A inh, aDG glyco act, PHOSPHO1 inh)
COC(=O)CCC/C=C1/SCC(NC(=O)c2ccccc2)C1O (configuration not stated)	ALR H2O2 inh 97
COc1ccc(CCNC(=O)C(=O)c2cn(CC(=O)N3CCCC3)c3ccccc23)cc1	none (no result: A3G deaminase, ALR H2O2 inh, APOBEC3A inh, PHOSPHO1 inh)
CCOC(=O)[C@@]12CCCC3=C1N(CCC3)C(=O)[C@H]2CC(=O)N1CCCCC1	none (no result: A3G deaminase, ALR H2O2 inh, APOBEC3A inh, aDG glyco act, PHOSPHO1 inh)
COC(=O)[C@]12C[C@H](CC(=O)N3CCSCC3)C(=O)N(Cc3ccco3)C1=C[C@H](C(C)(C)C)O[C@@H]2C	none (no result: A3G deaminase, ALR H2O2 inh, APOBEC3A inh, aDG glyco act, PHOSPHO1 inh)
COC(=O)CCC(C)C1CCC2C3CCC4CC(O)CCC4(C)C3=CC(=O)C12C (configuration not stated)	none (no result: A3G deaminase, ALR H2O2 inh, APOBEC3A inh, PHOSPHO1 inh)
Cc1cccc(NC(=O)NN(C(=O)c2ccccc2Cl)C(C)(C)C)c1	none (no result: A3G deaminase, ALR H2O2 inh, APOBEC3A inh, aDG glyco act, PHOSPHO1 inh)
Cc1ccc(CN2CCSc3ccc(C(=O)NCCCN4CCOCC4)cc32)cc1	ALR H2O2 inh 98
O=C(O)/C=C/C(=O)Nc1ccc(Cc2ccc(NC(=O)/C=C/C(=O)O)cc2)cc1	ALR H2O2 inh 99.2
O=C(COc1ccc2c3c(c(=O)oc2c1)CCC3)NCCCN1CCOCC1	PHOSPHO1 inh 61.6
CCSc1cnn(-c2ccccc2)c(=O)c1Cl	none (no result: PHOSPHO1 inh)
N#Cc1c(N)[nH]c(=S)c(C#N)c1-c1ccccc1	PHOSPHO1 inh 96
O=C(Cn1nnc(-c2ccccc2F)n1)Nc1ccc(Cl)cc1	none (no result: A3G deaminase, ALR H2O2 inh, APOBEC3A inh, aDG glyco act, PHOSPHO1 inh)
COc1ccc(/C=C(/C#N)C(=O)Nc2ccccc2C)cc1C(=O)O	none

Compound activity deposited in PubChem BioAssay by several laboratories.
